Measured values as given in the supplement of paper PMC3334620.
In all, about 33,000 sequences were measured (“E-score (-0.5 to 0.5)”: median about -0.015, highest 2% from about 0.3 on). The entries come from a sample that favours the highest values as a whole.

target: T1, Abf1 (UniProt P14164); test: PBM E-score (8-mer binding enrichment) (E-score (-0.5 to 0.5)); higher = stronger / more preferred TF binding; conditions: protein concentration: 200 nM; construct: GST-full length
T1 sequence: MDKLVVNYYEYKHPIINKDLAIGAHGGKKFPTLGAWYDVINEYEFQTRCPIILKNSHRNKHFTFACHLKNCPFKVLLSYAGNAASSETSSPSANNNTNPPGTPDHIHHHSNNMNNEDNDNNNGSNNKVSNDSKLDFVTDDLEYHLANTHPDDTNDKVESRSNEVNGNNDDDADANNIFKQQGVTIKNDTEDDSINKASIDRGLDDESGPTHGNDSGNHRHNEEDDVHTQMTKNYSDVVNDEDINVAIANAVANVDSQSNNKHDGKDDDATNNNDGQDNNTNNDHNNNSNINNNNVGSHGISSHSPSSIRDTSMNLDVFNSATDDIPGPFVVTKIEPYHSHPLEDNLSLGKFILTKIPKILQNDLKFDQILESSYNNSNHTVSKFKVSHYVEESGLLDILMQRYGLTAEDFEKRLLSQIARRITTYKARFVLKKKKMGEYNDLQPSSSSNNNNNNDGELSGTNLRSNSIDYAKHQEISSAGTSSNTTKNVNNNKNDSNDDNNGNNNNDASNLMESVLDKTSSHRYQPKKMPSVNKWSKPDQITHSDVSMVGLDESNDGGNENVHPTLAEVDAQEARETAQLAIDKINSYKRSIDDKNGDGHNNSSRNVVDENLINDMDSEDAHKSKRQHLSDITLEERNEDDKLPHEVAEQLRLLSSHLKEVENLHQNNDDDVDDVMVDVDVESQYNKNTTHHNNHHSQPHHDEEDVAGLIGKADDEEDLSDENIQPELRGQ
Description: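 Universal 'all 10-mer' protein binding microarrays (Agilent AMADID 015681) probed with GST-tagged S. cerevisiae TFs (full-length or DBD) made by in vitro transcription/translation (PURExpress), about 100-200 nM. Bound TF was detected with fluorescent anti-GST. Each ungapped 8-mer (which stands for itself and its reverse complement) is scored by the PBM enrichment score (E-score), a modified Wilcoxon-Mann-Whitney statistic from -0.5 to +0.5, computed with the Universal PBM Analysis Suite. Scale: above 0.35 generally sequence-specific binding.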

Row | Sequence | PBM E-score
1 | GTCGCGAA | 0.188
2 | AGGTCACG | 0.235
3 | GGGTTATA | -0.105
4 | GATTGAGA | 0.21
5 | ATACTTAG | -0.0263
6 | CGTACGAG | 0.343
7 | AAAGCTAG | -0.236
8 | TCGTACAA | 0.402
9 | GAATCCCA | -0.00947
10 | ACCAAAAC | 0.0329
11 | CGTACGGC | 0.396
12 | GCCATCAC | -0.121
13 | CCGTGCGA | 0.354
14 | CGCCGTAC | 0.315
15 | CTGGCGGA | -0.122
16 | AATAAATT | 0.313
17 | ATCCACGG | 0.316
18 | AGAATGTC | 0.188
19 | GACATTAA | 0.227
20 | GATTCGTA | 0.262
21 | TCGACGAA | 0.349
22 | CTAATGCC | -0.208
23 | ATGTTCTG | 0.093

Row | Sequence | PBM E-score
24 | AATAGTGG | 0.0153
25 | CGTGTGGC | 0.0664
26 | ACTGATAT | 0.108
27 | TCGCGGAA | 0.0001
28 | GATATCGA | 0.271
29 | GCAATGAC | 0.245
30 | TTTTAAAA | 0.0597
31 | GAGACATA | 0.0808
32 | ATCACTCA | 0.369
33 | GTAAAGAA | 0.113
34 | ATGTAGAC | -0.0712
35 | GAGTGCCA | -0.212
36 | CGTGGTTC | 0.0193
37 | CTAAATTA | 0.0644
38 | ACGTGATC | 0.261
39 | AGGTGACG | 0.0988
40 | AAGGCTTA | -0.214
41 | TAGCGAAA | -0.00307
42 | CCGTGCAG | 0.192
43 | GAAATTCC | -0.102
44 | GTATAAAC | 0.22
45 | ATGATAAG | 0.291
46 | AAGACGAG | -0.0454

Row | Sequence | PBM E-score
47 | CCTGTCAC | 0.149
48 | AATGTGCA | 0.0308
49 | GATGATCA | 0.329
50 | CCCGGCCA | -0.267
51 | ACACTCGA | -0.0221
52 | CCGAAGGA | -0.29
53 | GGAGGTCA | 0.0571
54 | ATGATTGC | 0.0463
55 | CCGTGCAA | 0.334
56 | ATAATAAA | 0.2
57 | CGTGCAAA | 0.337
58 | CGGCCTAA | -0.0583
59 | GATCATGA | 0.227
60 | CAAGAACG | 0.123
61 | ACTGAAAT | -0.0641
62 | GGATGATA | 0.31
63 | AAGGACCG | -0.16
64 | CCTCTATC | -0.0168
65 | AATACGAC | 0.278
66 | AGGACCCC | -0.0335
67 | ATCGTACA | 0.34
68 | GACGATGC | 0.231
69 | GTCTAAAC | 0.00585

Row | Sequence | PBM E-score
70 | CCGCATTC | 0.00443
71 | AAGTCACA | 0.125
72 | CCTGGCCA | -0.161
73 | GGGACATA | -0.00523
74 | CCCTACGA | 0.041
75 | GCTAAAGC | -0.16
76 | AGGGTGAT | 0.335
77 | CGTTACAC | 0.298
78 | TACACCCA | -0.015
79 | TCGTTTAA | 0.341
80 | AGGTGACC | 0.14
81 | GAGATATA | 0.147
82 | AGTGCGAA | -0.196
83 | CAGTACAA | 0.0284
84 | ACGCAGCG | -0.162
85 | GCGACCAC | 0.134
86 | CGGCCCAC | -0.208
87 | ATTGACGC | -0.156
88 | CACAGTGA | 0.109
89 | AACGGCGC | 0.123
